The record followed here is PubChem BioAssay (EPA / NIEHS).

SMILES strings stand for the structures. Active and inactive are the calls of the source. How the source made its calls: active means hit-call score of the fitted dose curve at least 0.9, where 1 is the maximum; inactive means score below 0.9.

The nature of one experiment: APR_HepG2_p53Act_72hr: Apredica 72-hour HepG2 Assay for p53 Activation (AID 2282923).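 Further: average cellular p53 protein immunofluorescence intensity in HepG2 cells.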 The settings on record: high-content imaging, actives raise or lower the signal. In a few lines: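 Cells were dosed for 72 hr with compounds at 0.39–200 uM in duplicate (final DMSO 0.5% v/v), then fixed in 3.7% formaldehyde, permeabilized with Triton X-100 and immunostained for p53 (Cy5) with Hoechst 33342 nuclear counterstain.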
Regarding `CC(C)CCCCCCOC(=O)c1ccc(C(=O)OCCCCCCC(C)C)c(C(=O)OCCCCCCC(C)C)c1`, the result was inactive.

For `O=C(CCCCCCCCc1cccnc1)N1CCC(C=C(c2ccccc2)c2ccccc2)CC1`, the compound was called inactive.

For the compound `COCCOc1cc2cc(C(=O)NC3CCN(C(C)C)CC3)n(CC(=O)Nc3ccc(Cl)cn3)c2cn1`, the result was inactive.

For the compound `CCCCC(CC)COC(=O)CCCCCCCCC(=O)OCC(CC)CCCC` (stereo not given), the call was inactive.

For `CCCCCCCCO`, the compound was called inactive.

Consider `Cn1c(=O)cc(Oc2ccc(F)cc2F)c2cnc(NCC(C)(C)O)nc21`, for which the result was inactive.

Turning to `O=C(O)CCN(C1(C(=O)NO)CCCC1)S(=O)(=O)c1ccc(Oc2ccc(F)cc2)cc1`, the call was inactive.

Turning to `Nc1nc2ncc(CNc3ccc(C(=O)N[C@@H](CCC(=O)O)C(=O)O)cc3)nc2c(=O)[nH]1`, the compound was classed as inactive.

Turning to `CC(C)c1cccc(C(C)C)c1N1C(=O)c2ccc(O)cc2C1=O`, the AC50 was 3.01 µM (active).

As to `CCOC(=O)COc1ccc2c(c1)CC(NCC(O)c1cccc(Cl)c1)CC2` (stereo not given), the compound was classed as inactive.

Regarding `O=c1[nH]c2ccc(S(=O)CCN3CCC(Cc4ccc(F)cc4)CC3)cc2o1` (stereo not given), the compound was called inactive.

`COc1ccc2sc(C(=O)Nc3nnn[nH]3)c(OC(C)C)c2c1`: the outcome was inactive.

With `CC(C)=CCC/C(C)=C/CO`, the AC50 is 107 µM (active).

As to `CC1(C)C(=O)N(Br)C(=O)N1Br`, the call was inactive.

Regarding `COc1ccc(/C=C/S(=O)(=O)NC(=O)c2ccc(C)cc2Cl)cc1`, the AC50 is 113 µM (active).

For `Cc1ccc(N)cc1O`, the compound was classed as inactive.

Take `Nc1cccc(N)c1`: the result was inactive.

Consider `COC(=O)c1ccccc1O`, for which the compound was classed as inactive.

`CCCCC(CC)COC(=O)c1ccc(C(=O)OCC(CC)CCCC)cc1` (stereo not given): the outcome was inactive.

Consider `CC/C(=C\C(=N/O)C(N)=O)C(C)[N+](=O)[O-]` (stereo not given), for which the outcome was inactive.

With `O=C(NS(=O)(=O)/C=C/c1ccccc1)c1ccc(F)cc1Cl`, the call was inactive.

Regarding `CCOCCO`, the call was inactive.

Consider `CC[C@H]1OC(=O)[C@H](C)[C@@H](O[C@H]2C[C@@](C)(OC)[C@@H](O)[C@H](C)O2)[C@H](C)[C@@H](O[C@@H]2O[C@H](C)C[C@H](N(C)C)[C@H]2O)[C@](C)(O)C[C@@H](C)C(=O)[C@H](C)[C@@H](O)[C@]1(C)O`, for which the outcome was inactive.

On to `CC[C@H]1CC[C@H](NCc2cc3c(cc2OC)[C@H]2C[C@H]2C(=O)N3C)[C@H](c2ccccc2)N1`, for which the compound was called inactive.

`CC(C)CCO`: the result was inactive.

Regarding `CNCc1ccc(NC(=O)c2c[nH]c3c2C(=O)CCC3)cc1`, the compound was called inactive.

Consider `CC(C)CC(C)(O)C#CC(C)(O)CC(C)C` (stereo not given), for which the compound was called inactive.

As to `C1=CCCC=CCCC=CCC1`, the result was inactive.

Consider `CCCCCCc1ccc(O)cc1O`, for which the outcome was inactive.

On to `CN(C)c1ccc(Cc2ccc(N(C)C)cc2)cc1`, for which the compound was called inactive.

The nature of another experiment: APR_HepG2_MitoMass_72hr: Apredica 72-hour HepG2 Assay for Mitochondrial Mass (AID 2282924).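 Further: MitoTracker Red CMXRos stain intensity per cell imaged as mitochondrial mass.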 The settings on record: high-content imaging, actives raise or lower the signal. In a few lines: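 HepG2 cells dosed 72 hr at 0.39–200 uM (0.5% DMSO), in duplicate. MitoTracker Red CMXRos 250 nM loaded 30 min before formaldehyde fixation; high-content fluorescence imaging, bidirectional fit versus DMSO.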
As for `CC(C)CCCCCCOC(=O)c1ccc(C(=O)OCCCCCCC(C)C)c(C(=O)OCCCCCCC(C)C)c1`, the outcome was inactive.

`O=C(CCCCCCCCc1cccnc1)N1CCC(C=C(c2ccccc2)c2ccccc2)CC1`: the result was inactive.

Take `COCCOc1cc2cc(C(=O)NC3CCN(C(C)C)CC3)n(CC(=O)Nc3ccc(Cl)cn3)c2cn1`: the call was inactive.

For `CCCCC(CC)COC(=O)CCCCCCCCC(=O)OCC(CC)CCCC` (stereo not given), the AC50 is 36.5 µM (active).

Regarding `CCCCCCCCO`, the compound was classed as inactive.

`Cn1c(=O)cc(Oc2ccc(F)cc2F)c2cnc(NCC(C)(C)O)nc21`: the result was inactive.

Take `O=C(O)CCN(C1(C(=O)NO)CCCC1)S(=O)(=O)c1ccc(Oc2ccc(F)cc2)cc1`: the outcome was inactive.

`Nc1nc2ncc(CNc3ccc(C(=O)N[C@@H](CCC(=O)O)C(=O)O)cc3)nc2c(=O)[nH]1`: the result was inactive.

`CC(C)c1cccc(C(C)C)c1N1C(=O)c2ccc(O)cc2C1=O`: the compound was called inactive.

On to `CCOC(=O)COc1ccc2c(c1)CC(NCC(O)c1cccc(Cl)c1)CC2` (stereo not given), for which the compound was classed as inactive.

On to `O=c1[nH]c2ccc(S(=O)CCN3CCC(Cc4ccc(F)cc4)CC3)cc2o1` (stereo not given), for which the call was inactive.

`COc1ccc2sc(C(=O)Nc3nnn[nH]3)c(OC(C)C)c2c1`: the compound was called inactive.

Turning to `CC(C)=CCC/C(C)=C/CO`, the outcome was inactive.

Turning to `CC1(C)C(=O)N(Br)C(=O)N1Br`, the result was inactive.

Turning to `COc1ccc(/C=C/S(=O)(=O)NC(=O)c2ccc(C)cc2Cl)cc1`, the outcome was inactive.

In the case of `Cc1ccc(N)cc1O`, the call was inactive.

In the case of `Nc1cccc(N)c1`, the result was inactive.

On to `COC(=O)c1ccccc1O`, for which the outcome was inactive.

With `CCCCC(CC)COC(=O)c1ccc(C(=O)OCC(CC)CCCC)cc1` (stereo not given), the outcome was inactive.

`CC/C(=C\C(=N/O)C(N)=O)C(C)[N+](=O)[O-]` (stereo not given): the outcome was inactive.

For `O=C(NS(=O)(=O)/C=C/c1ccccc1)c1ccc(F)cc1Cl`, the call was inactive.

For the compound `CCOCCO`, the result was inactive.

For the compound `CC[C@H]1OC(=O)[C@H](C)[C@@H](O[C@H]2C[C@@](C)(OC)[C@@H](O)[C@H](C)O2)[C@H](C)[C@@H](O[C@@H]2O[C@H](C)C[C@H](N(C)C)[C@H]2O)[C@](C)(O)C[C@@H](C)C(=O)[C@H](C)[C@@H](O)[C@]1(C)O`, the outcome was inactive.

As for `CC[C@H]1CC[C@H](NCc2cc3c(cc2OC)[C@H]2C[C@H]2C(=O)N3C)[C@H](c2ccccc2)N1`, the call was inactive.

Regarding `CC(C)CCO`, the compound was classed as inactive.

For `CNCc1ccc(NC(=O)c2c[nH]c3c2C(=O)CCC3)cc1`, the compound was called inactive.

`CC(C)CC(C)(O)C#CC(C)(O)CC(C)C` (stereo not given): the compound was called inactive.

For `C1=CCCC=CCCC=CCC1`, the compound was called inactive.

For the compound `CCCCCCc1ccc(O)cc1O`, the compound was classed as inactive.

For `CN(C)c1ccc(Cc2ccc(N(C)C)cc2)cc1`, the outcome was inactive.
